Assay results as given in the supplement of paper PMC10681739.

Molecular target: T1, ETS1 (UniProt P14921)
T1 sequence: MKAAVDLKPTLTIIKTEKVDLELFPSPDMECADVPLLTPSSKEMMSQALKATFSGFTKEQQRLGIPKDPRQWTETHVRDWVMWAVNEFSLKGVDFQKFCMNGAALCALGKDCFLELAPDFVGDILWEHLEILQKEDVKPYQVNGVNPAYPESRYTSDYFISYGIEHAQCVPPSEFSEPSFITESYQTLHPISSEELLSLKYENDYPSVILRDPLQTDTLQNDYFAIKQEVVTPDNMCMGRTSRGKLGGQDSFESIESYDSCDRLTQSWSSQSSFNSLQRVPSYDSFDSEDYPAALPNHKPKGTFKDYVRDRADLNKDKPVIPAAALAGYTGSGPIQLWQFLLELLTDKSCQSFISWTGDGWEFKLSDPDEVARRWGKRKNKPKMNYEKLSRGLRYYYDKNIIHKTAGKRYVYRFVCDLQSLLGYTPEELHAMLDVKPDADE
Experiment: ETS1 binding intensity (PBM fluorescence), ETS1 alone (arbitrary fluorescence units); higher = stronger binding
Details: ETS1 concentration 1 nM; RUNX1 concentration 0 nM

Q: How did the ETS1 binding intensity turn out when TTACACAACAGGAAACTATGTTTAGCGGTTAATCCA was run?
A: 2490

Q: GACATGCTCCGGAAGCTTGAGGTTTTAACGTTAAGG was tested. Which ETS1 binding intensity did it give?
A: 2040

Q: Which ETS1 binding intensity does the source give for TCTGTGACTACGCGGATGTTGTGGGCGGCTACATGC here?
A: 1000

Q: With CCTGTTGATAAAACAGGATGTGGTAAAGAAGCTGGC as the sequence, how does the ETS1 binding intensity read?
A: 9030

Q: For TCTAAATCACTTCCTGTTACAGAAACCACAGGCCTG, which ETS1 binding intensity is on record?
A: 4300

Q: With GCAGGACTTCCTGTGTTGTGCTAACCTCAAATTACA as the sequence, how does the ETS1 binding intensity read?
A: 975

Q: For CGAGGGAGCCGGAAAGATGGTGGTTACCAGATCTGC, which ETS1 binding intensity is on record?
A: 608

Q: How did the ETS1 binding intensity turn out when GACACAAGAACAGCAGGATGTGGTCAGAGGCGTCGT was run?
A: 2610

Q: With TTTCTGACACTCTCAGGATGTGGGTTTTCACACTGT as the sequence, how does the ETS1 binding intensity read?
A: 1190

Q: Which ETS1 binding intensity does the source give for ATGAGCTATTTCCTGCCTTGTGGTCAGAGCCAGACT here?
A: 1640

Q: CGCCGAACTTCCGGCAGTAAATTCCGTGGTTTCCCT was tested. Which ETS1 binding intensity did it give?
A: 2800

Q: AACCAAACAGCCACAGGAAGTGGTTTCTGTGATTCA was tested. Which ETS1 binding intensity did it give?
A: 7840

Q: For CGTCTAATTGCAGGAAGTGGTTTGAAATGTTAATCT, which ETS1 binding intensity is on record?
A: 4180

Q: How did the ETS1 binding intensity turn out when GGCCTCGGCCACATCCGGGTTCCACCGCAGATTCGG was run?
A: 1850

Q: Which ETS1 binding intensity does the source give for TCGCACCGGAACCCCTTGGCGGATTATGTGGGTTCC here?
A: 659

Q: For GCTGATAGAACAGGATGTGGTAAAGAAGCAGGCCAA, which ETS1 binding intensity is on record?
A: 5330

Q: CAAGAGGAACCGGAACTTTGGAAACCACATTCTTAT was tested. Which ETS1 binding intensity did it give?
A: 1400

Q: With CAGGGTGGAAACAGGAAGAGAAACCACACTTAACCT as the sequence, how does the ETS1 binding intensity read?
A: 1540

Q: With GAGGCCGAAAGGAAGTTTGAGGTTAAGCACAAGATG as the sequence, how does the ETS1 binding intensity read?
A: 975

Q: TCCCACATCCTGTGCTCGTGCAGTGGTTAGGCTCAA was tested. Which ETS1 binding intensity did it give?
A: 562

Q: With CCCAGCCCTGCTGCCGGATGTGGTGAGGCCCAGGTG as the sequence, how does the ETS1 binding intensity read?
A: 5030

Q: For AGGGAACAGGAAATGCAAAAAACCACAAGGGACAAG, which ETS1 binding intensity is on record?
A: 2100

Q: Which ETS1 binding intensity does the source give for ACCTTGCCTAGAGGAAGTGGTTTTTCGAATCTGAGT here?
A: 2070

Q: TCTCTTCCGTTCTCTGGTAGCTTTGTGGTAGCTTTG was tested. Which ETS1 binding intensity did it give?
A: 369

Q: With GGCCTGTCACACACAGGAAGCGGTCACAGAAAAGCT as the sequence, how does the ETS1 binding intensity read?
A: 4530

Q: GACAATGAGCGCACAGGATGTGGTTTGGCGGCAGGG was tested. Which ETS1 binding intensity did it give?
A: 6680

Q: With CATTTCAGTCCAGGATGTGGGTGCACACACCGCTTC as the sequence, how does the ETS1 binding intensity read?
A: 1610

Q: How did the ETS1 binding intensity turn out when CCTTCCTTCCTGCTGTGTACGTTGTGGTCACAGCAC was run?
A: 419

Q: With AGGTTGAAAGCACTTCCGCTGCGGCCCCCGTAGGAA as the sequence, how does the ETS1 binding intensity read?
A: 3040

Q: CCCGCTCACGCCGGAAGTGGTTTGCGTTTTCAAGAT was tested. Which ETS1 binding intensity did it give?
A: 14400

Q: How did the ETS1 binding intensity turn out when CACTTCCTGTCAAAGCCAGTTCCTTAACCGCTTAGG was run?
A: 1610

Q: With TACGGGAACTTCCTTTTCTTGTGGTGTGGCCGGGTC as the sequence, how does the ETS1 binding intensity read?
A: 571

Q: GCGCGGACAGAGAAAGGATGTGGTATAGCAGAAAGT was tested. Which ETS1 binding intensity did it give?
A: 1500

Q: AATTGAGACAGGAAATGTTGGTTTGTGGTCAGGCAC was tested. Which ETS1 binding intensity did it give?
A: 5020

Q: CATGCGTCACCTTCCTGTGTGGTCAGCAGTGCTTGC was tested. Which ETS1 binding intensity did it give?
A: 383

Q: How did the ETS1 binding intensity turn out when TCCTTAATGGTTCCGGCGGCAGGGACCGCAGCGACG was run?
A: 460

Q: For GCTTGCTCCCACAGGAAACCGCAGGCTTCGGGCACA, which ETS1 binding intensity is on record?
A: 3190

Q: With GCCACATATTTCCTGTGACAACCCTGTGGTGTGGCT as the sequence, how does the ETS1 binding intensity read?
A: 641

Q: CAGAGAGCGGACTTCCGCGACGCGGGTAAGCCGGGC was tested. Which ETS1 binding intensity did it give?
A: 498

Q: Which ETS1 binding intensity does the source give for GCCGGAAGCCACGCAGGGCCACGTCTGCGGTTCTGA here?
A: 976
